Compound activity deposited in PubChem by National Center for Advancing Translational Sciences (NCATS).
This is one part of a sample in which hits are shown more often than they occur.
KDM5B inh = inhibitors of human KDM5B histone demethylase; Q9UGL1; KDM5B demethylase, FDH-coupled NADH fluorescence (FDH is formaldehyde dehydrogenase); Potency, µM (doses to about 57.7 µM), actives largely listed as inhibitors; 2.6% of 220,000 active; AID 1347165; active = well fitted inhibition curve with a large enough effect; also: nearly all actives have a fitted effect of over 70% in size
Target sequence (Q9UGL1 whole entry, looked up): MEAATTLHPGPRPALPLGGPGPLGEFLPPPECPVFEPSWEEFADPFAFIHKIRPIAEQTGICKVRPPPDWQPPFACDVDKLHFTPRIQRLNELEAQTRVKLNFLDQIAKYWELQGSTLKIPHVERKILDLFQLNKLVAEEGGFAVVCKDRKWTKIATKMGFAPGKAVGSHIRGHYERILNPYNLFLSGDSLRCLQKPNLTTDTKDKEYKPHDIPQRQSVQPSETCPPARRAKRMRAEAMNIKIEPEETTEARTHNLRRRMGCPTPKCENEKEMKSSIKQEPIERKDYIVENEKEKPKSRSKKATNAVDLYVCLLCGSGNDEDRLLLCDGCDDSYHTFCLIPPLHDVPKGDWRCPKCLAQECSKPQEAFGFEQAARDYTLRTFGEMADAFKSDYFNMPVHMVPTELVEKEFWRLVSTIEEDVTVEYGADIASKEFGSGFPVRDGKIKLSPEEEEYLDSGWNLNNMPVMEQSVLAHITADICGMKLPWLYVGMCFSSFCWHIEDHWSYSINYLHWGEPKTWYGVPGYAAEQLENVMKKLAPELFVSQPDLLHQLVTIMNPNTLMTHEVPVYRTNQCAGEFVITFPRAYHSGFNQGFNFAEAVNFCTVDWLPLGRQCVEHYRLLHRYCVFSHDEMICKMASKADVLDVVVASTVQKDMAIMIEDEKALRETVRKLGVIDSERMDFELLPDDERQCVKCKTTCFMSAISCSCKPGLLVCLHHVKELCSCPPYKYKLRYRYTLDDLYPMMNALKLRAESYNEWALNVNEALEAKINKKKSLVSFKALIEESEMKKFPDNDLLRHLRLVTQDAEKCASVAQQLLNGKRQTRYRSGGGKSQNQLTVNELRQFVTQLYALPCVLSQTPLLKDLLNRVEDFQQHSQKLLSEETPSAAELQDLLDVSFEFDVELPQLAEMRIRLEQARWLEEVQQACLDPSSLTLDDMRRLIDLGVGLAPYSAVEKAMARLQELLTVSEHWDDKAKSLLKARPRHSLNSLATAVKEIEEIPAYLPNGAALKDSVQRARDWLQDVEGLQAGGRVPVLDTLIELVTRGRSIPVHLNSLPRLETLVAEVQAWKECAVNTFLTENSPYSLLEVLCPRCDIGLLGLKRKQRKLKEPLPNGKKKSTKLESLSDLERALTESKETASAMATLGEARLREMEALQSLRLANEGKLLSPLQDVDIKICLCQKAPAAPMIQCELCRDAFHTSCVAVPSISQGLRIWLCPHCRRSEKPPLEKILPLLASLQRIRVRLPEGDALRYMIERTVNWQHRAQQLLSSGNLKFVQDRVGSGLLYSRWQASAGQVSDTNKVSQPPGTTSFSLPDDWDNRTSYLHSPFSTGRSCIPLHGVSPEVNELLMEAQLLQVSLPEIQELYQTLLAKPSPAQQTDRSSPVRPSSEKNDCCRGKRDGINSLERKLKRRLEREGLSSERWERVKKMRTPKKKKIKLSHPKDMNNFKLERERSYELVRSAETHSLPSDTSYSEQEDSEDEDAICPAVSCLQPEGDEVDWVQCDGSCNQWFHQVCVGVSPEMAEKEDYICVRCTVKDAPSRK
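Coupled FDH/NAD⁺ fluorescence readout. KDM5BΔAP 200 nM final; compound titration, 10 min RT preincubation; substrate mix 12.5 µM H3K4me3, 25 µM 2-OG, 50 µM Fe(II), 100 µM ascorbate, 0.25 mM NAD⁺, 0.25 U/mL FDH; ΔRFU over 30 min.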
A number is an active result; n = inactive; [ ] = dose if it differs, or a comment.

SMILES	KDM5B inh
O=C1/C(=C/c2ccc3ccccc3c2)Cc2ccccc21	n
COc1ccc(CC2CN(C(=O)c3ccnc(N)c3)CCO2)cc1 (centres undefined)	25µM
CCCCC(=O)NC1(C(F)(F)F)C(=O)N(Cc2ccccc2)C(C)=C1C(=O)c1ccccc1 (centres undefined)	n
CCN1CCN(C(=O)c2cc3ccc(OC)cc3[nH]2)CC1	n
COc1ccc(-c2cc(-c3ccc([S+](C)(=O)[O-])cc3)cn3cncc23)cc1	n
CN(Cc1ccccc1C(F)(F)F)S(=O)(=O)c1cccc(C(F)(F)F)c1	n
CC(OC(=O)c1ccc(C#N)cc1)C(=O)C12CC3CC(CC(C3)C1)C2 (centres undefined)	n
C(#CCN1CCN(CC#CCOC(c2ccccc2)c2ccccc2)CC1)COC(c1ccccc1)c1ccccc1	n
Cn1c(=O)[nH]c(=O)c2c1nc(N1CCCC1)n2CC(O)CO (centres undefined)	n
CN(CCOc1ccc(Br)cc1)C(=O)CSc1nnc(-c2ccc(Cl)cc2)n1C	n
CC(C)C[C@@H]1N[C@H](C(=O)N2CCN(C)CC2)Cc2c[nH]c3cccc1c23	32µM
O=C(CCc1cc(=O)[nH]o1)N[C@H](C1CCNCC1)C1CC(O)C1 (some centres undefined)	n
O=[S+]1([O-])CCN(Cc2ccc(-c3cnc4c(OCc5ccccc5)nccn34)cc2)CC1	22.4µM
COc1ccc(CNC(=O)c2nc(-c3ccc4cc[nH]c4c3)no2)cc1	n
CC(NC(=O)c1cccnc1)c1cccc(C(F)(F)F)c1 (centres undefined)	n
COc1ccc(CC2CN(C(=O)c3ccsc3)CCO2)cc1 (centres undefined)	n
O=C(CN1C(=O)COc2ccc(C(=O)COc3ccc(F)cc3)cc21)Nc1ccccc1	n
COc1ccc(CN2CCCC3(CC(Cc4ccccc4)=NO3)C2)cc1 (centres undefined)	n
O=C(CC1CCCCC1)NCc1nnc2cc(-c3nc(C4CC4)no3)ccn12	14µM
C[C@@H]1C(=O)O[C@H]2[C@H]1CC[C@@]1(C)Cc3sc(NC(=O)CN(C)C)nc3[C@@H](C)[C@H]21	n
COc1ccc(CN(C(=O)c2cccc(F)c2)C2CC2)c(OC)c1	n
CC(C)(C)c1cc(NC(=O)CS(=O)(=O)c2ccccc2)on1	n
COc1cccc(CN2C[C@@H](CO)[C@H](c3ccncc3)C2)c1OC	n
CCCCCCCNC(=O)c1ccc(Nc2ccc(-c3cccc(C)c3)nn2)cc1	n
O=C1CSc2ccc(C(=O)Nc3cccc(C(=O)NC4CC4)c3)cc2N1	n
SMILES	KDM5B inh
CCN1C(=O)N/C(=C/c2cn(CC)c3ccccc23)C1=O	n
O=c1cc(-c2ccncc2)oc2c(-c3cccc(CO)c3)nccc12	35µM
Cc1ccc(-c2cc3c(=O)n(CCNC(=O)c4ccc[nH]c4=O)ccn3n2)cc1C	35.5µM
Cc1nc(N2CCOCC2)cc(N2CCN(C(=O)c3cccc(C(F)(F)F)c3)CC2)n1	n
CCc1ccc(C(=O)Nc2cccc3ncccc23)cc1	n
COC(=O)[C@@H]1Cc2c([nH]c3ccccc23)C2CCC(=O)N21 (some centres undefined)	n
Cc1cc(C[C@@H]2COC[C@@H]2NC(=O)CCn2c(C)cc3ccccc32)on1	n
O=C(CC1C(=O)NCCN1Cc1ccc(-c2ccccc2)cc1)NCc1ccco1 (centres undefined)	25.1µM
O=C(Cn1ccc2c(Br)cccc21)Nc1nccs1	n
O=C(Nc1ccc(S(=O)(=O)N(Cc2ccccc2)c2ccccc2)cc1)c1ccc(F)cc1	n[11.5 µM]
Cc1cc(C)cc(NC(=O)C(c2ccccc2)N2CCN(C(=O)C3CC3)CC2)c1 (centres undefined)	n
COc1ccccc1NS(=O)(=O)c1ccc2oc(SCCOc3ccc(F)cc3)nc2c1	n
COCCNc1cc(-c2noc([C@@H]3CCCN3C3CCN(C(C)=O)CC3)n2)ccn1	40µM
COc1ccc(Br)cc1S(=O)(=O)NCC(C)CN1CCCC1 (centres undefined)	n
O=C(NCCc1ccccc1)C1CCc2ncc(-c3ccsc3)n2C1 (centres undefined)	n
CCN1CCN(CC(=O)NCc2ccc3[nH]c(-c4ccc(F)cc4)c(C)c3c2)CC1	32µM
COc1ccc2c(c1OC)C(=O)OC2OC (centres undefined)	n
COc1ccc(NC(=O)c2cc3n(n2)CC(c2ccc4c(c2)OCO4)OC3)cc1Cl (centres undefined)	25.1µM
O=C(c1cccc(F)c1)N1CCC(n2cc(-c3nc(-c4ccccc4)no3)nn2)CC1	n
CC(C)(C)CN[C@@H]1CO[C@H](CNC(=O)c2ccccc2)[C@H]1O	n
O=C(c1ccoc1)N1CCC2(CC1)CN(c1ccncn1)CC2CO (centres undefined)	n
COc1ccc(NC2=N[C@H]3[C@@H](O)[C@H](O)C[C@H](C(=O)NCc4ccccc4OC)[C@H]3S2)cc1	n
C=CCNC(=O)N[C@H]1C[C@H]2C(=O)Nc3ccc(/C=C/c4ccc(OC)cc4)cc3C(=O)N2C1	22µM
CCOc1ccc(CN2CCNC(=O)C2CC(=O)NC2CCCCCC2)cc1 (centres undefined)	n
O=C(Nc1ncn(Cc2cccc(F)c2)n1)c1cc(S(=O)(=O)N2CCCC2)c(Cl)cc1Cl	n
SMILES	KDM5B inh
Cc1ccc2nc(Cl)c3cc(C(=O)NC(C)CCc4ccccc4)sc3c2c1 (centres undefined)	n
COc1cc(Cl)cc(CN2CCC3(CCCNC3)C2)c1OC (centres undefined)	n
COc1nccc(N2CCC(CC(=O)NCCCN3CCCC3=O)CC2)n1	n
Cc1ccc(CNCc2ccccc2C(F)(F)F)cc1	n
CCC(CC)C(=O)Nc1ccc(C)cc1C	n
Cc1ccc(C(=O)NC2CCN(c3cc(C(F)(F)F)ncn3)CC2)cc1	n
Cc1nc(C)n(CCCn2ccnc2-c2cc3n(n2)CCCNC3)n1	n
O=C(Nc1cccc(F)c1)N1Cc2[nH]cnc2C[C@H]1c1nc(-c2ccc(F)c(Cl)c2)no1	n
Cc1cnc(C(=O)N2CCCCCC2c2nnc(-c3ccccc3)o2)cn1 (centres undefined)	n
COc1cccc(Nc2cc3c(cn2)CN(Cc2cccnc2)CCN3)c1	n
CN1CCCCC1CC(=O)O (centres undefined)	n
COc1ccc(CN2CCc3oc(C)c(C(=O)NCc4cccnc4)c3C2)cc1	n
CNC(=O)c1cccc(-c2cnc(NC(=O)c3ccncc3)c3c2CCO3)c1	n
CC(Cc1cccc(F)c1)C(=O)N1CCC(C(=O)N2CCN(C)CC2)CC1 (centres undefined)	n
CCCCCn1c(=O)[nH]c2cc(C(=O)NCc3ccc(Cl)cc3)ccc2c1=O	n
Cc1ccc(-c2cc3c(=O)n(CC(O)c4ccc(C)c(C)c4)ccn3n2)c(C)c1 (centres undefined)	35.5µM
O=C1c2cnc(-c3ccccc3)nc2OCCN1c1cccc(C(F)(F)F)c1	n
O=C1c2cnc(-c3cccc(C(F)(F)F)c3)nc2OCCN1Cc1ccccc1	n
Cc1ccc(F)c(C(=O)N[C@H](C2CCNCC2)C2CC(O)C2)c1Cl (some centres undefined)	n
COc1ccccc1NC(=O)CSc1ccc2nnc(CCNC(=O)c3ccccc3)n2n1	n
CCOc1ccccc1CN1CCNC(=O)C1CC(=O)NCc1ccccn1 (centres undefined)	n
COC(=O)c1ccc(CN(C)CC2CC2)cc1	n
Cn1c(N2CCN(C(=O)C[C@H]3NC(=O)c4ccccc4NC3=O)CC2)nc2ccccc21	n
Cc1ccc(C(=O)Nc2ccc(NC(=O)CCCn3cncn3)cc2)o1	n
CC(C)n1cc(CN2CC[C@@H](c3ccc4ccccc4c3)[C@H](O)C2)cn1	n
O=C(NCc1ccc(Cl)cc1)c1cc2cccnn2n1	31.6µM
CC(Sc1ncnc2ccccc12)C(=O)Nc1cc(Cl)cc(Cl)c1 (centres undefined)	n
CC(O)c1cc2n(n1)CCCN(C(=O)CCc1cn3ccccc3n1)C2 (centres undefined)	25µM
